This is a sample that favours compounds with a hit; in the whole collection about 6.5% have one here.
HCMV antiviral: qHTS Assay for inhibitors of the human cytomegalovirus (HCMV); activity change, negative = inhibition, % at 57.5 µM; AID 1259415, 2018; HFF cells, HCMV-luciferase reporter, 72 h; hits give low values; 410,000 tested, 4.5% active; in the data active = activity change below about -60%; inconclusive = no clear call, values can overlap the other calls; inactive = above about -39%
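Luciferase read-out from HCMV-luciferase-infected HFFs (MOI 1 PFU/cell) 72 h post infection at 37C; compounds added after 16 h cell attachment; activity normalized between buffer-only basal and Salinomycin (10uM) inhibitor controls.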
Vaccinia Venus: qHTS for Stage-Specific Inhibitors of Vaccinia Orthopoxvirus: Venus Reporter Primary qHTS. 330,000 tested, 0.46% active. AID 720580, 2013. Vaccinia virus Venus reporter expression, fluorescence. Potency, µM (highest dose often 36.5 µM), inactives show at the highest dose activity change, negative = inhibition, actives largely listed as inhibitors; calls by dose curve; tested in A549 cells; note: potency is the fitted concentration of half-maximal effect; nearly all actives have a fitted effect of over 30% in size
Lassa entry inh: qHTS for Inhibitors of binding or entry into cells for Lassa Virus; Lassa virus pseudotype entry inhibition, cell reporter; Potency, µM (top dose mostly 37.9 µM), for the others: at the highest dose activity change, negative = inhibition, most hits filed as inhibitors; 300,000 tested, 1.2% active; AID 540256, 2011; calls by dose curve; tested in HEK293 cells; note: potency is the fitted concentration of half-maximal effect; nearly all actives have a fitted effect of over 50% in size
VACV mCherry inh: qHTS for Stage-Specific Inhibitors of Vaccinia Orthopoxvirus: mCherry Reporter Primary qHTS; Potency, µM (highest dose often 36.5 µM), for inactives: at the top dose activity change, negative = inhibition, usual class: inhibitors; Vaccinia virus mCherry reporter infection, fluorescence; 310,000 tested, 0.63% active; AID 720579, 2013; calls by dose curve; tested in A549 cells; note: potency is the fitted concentration of half-maximal effect; nearly all actives have a fitted effect of over 35% in size
Marburg entry inh: qHTS for inhibitors of binding or entry into cells for Marburg Virus; Marburg virus pseudotyped entry inhibition, cell reporter; Potency, µM (top dose mostly 37.8 µM), without a hit: at the highest dose activity change, negative = inhibition, hits mostly inhibitors; 300,000 tested, 1.8% active; AID 540276, 2011; calls by dose curve; tested in HEK293 cells; note: potency is the fitted concentration of half-maximal effect
FMDV inh: High Throughput Screening for Foot and Mouth Disease Virus Antivirals; FMDV antiviral cell-based qHTS; Potency, µM (series often up to 57.9 µM), for inactives: at the highest dose activity change, negative = inhibition, usual class: inhibitors; 410,000 tested, 1.2% active; calls by dose curve; tested in HEK293T cells; note: read-out not given here; potency is the fitted concentration of half-maximal effect; nearly all actives have a fitted effect of over 45% in size
* = called active by the depositor; i = inactive; ? = inconclusive; · = no result shown; ! = a repeat was not active; [ ] = another dose, or the depositor's remark. % is set by controls: 0 for no effect and ±100 for the full control effect.

SMILES	HCMV antiviral	Vaccinia Venus	Lassa entry inh	VACV mCherry inh	Marburg entry inh	FMDV inh
CCCCc1cc(=O)oc2cc(OCC(=O)N3CCOCC3)ccc12	-81*	7%	-1%[46.1 µM]	-6%	12%[46.1 µM]	-5%
OCC1(Cc2cccc(C(F)(F)F)c2)CCN(Cc2cc3ccccc3o2)CC1	-32	?	1%	?	?	-28%
COc1ccccc1CCn1cnc(-c2ccc(F)cc2F)c1CC(C)C	-84*	·	·	·	·	·
O=C1Nc2cc(C(=O)NCCN3CCCCCC3)ccc2S/C1=C/c1ccccc1F	-24	13µM*	·	?	·	-21%
CC(C)CCn1c(Sc2nc3ccccc3s2)nc2c1c(=O)[nH]c(=O)n2C	-26	·	?	·	?	32µM*
COc1ccc(NC(=O)C2CCCN2S(=O)(=O)c2ccc3c(c2)CCCC(=O)N3)cc1Cl (configuration not stated)	-23	-15%	-6%[46.1 µM]	-13%	·	?
CCCCN1C(=O)C(O)(CC(=O)c2ccc(CC)cc2)c2cc(Br)ccc21 (configuration not stated)	-79*	-1%[7.34 µM]	5%[46.1 µM]	-10%[7.34 µM]	?	-8%
CC(=O)Oc1ccc(-c2csc(Nc3cccnc3)n2)cc1	-102*	-8%	3%	-10%	?	15%
COc1ccc(-n2ccnc2SCC(=O)Nc2nnc(C)s2)cc1	-35	-6%	7%[46.1 µM]	-4%	·	6%
CNC(=O)Oc1cccc(-c2cn3cc(Cl)ccc3n2)c1	?	-16%	?	-21%	2.8µM*	-90%
Cc1cc(C)c(Nc2cc(S(=O)(=O)O)c(N)c3c2C(=O)c2ccccc2C3=O)c(C)c1	3	?	-23%	-25%	-21%	8.9µM*
Cc1ccc(CN2C(=O)CN=C(c3ccccc3)c3ccccc32)cc1	-74*	-9%	-23%	i	?	?
Cc1ccc(S(=O)(=O)N2CCN(Cc3ccccc3)CC2)c(C)c1NS(C)(=O)=O	2	0%	-36%[46.1 µM]	-6%	·	-17%
COc1cccc(CN2CC(C(=O)NC3CCCCCC3)CCC2=O)c1 (configuration not stated)	-20	-5%	0%[46.1 µM]	-10%	24%[46.1 µM]	-10%
Cc1cccc(NC(=O)C[n+]2ccc(N(C)C)cc2)c1	?	·	·	·	·	-15%
N#Cc1ccc(CSC2=NCCN2)cc1	?	-22%	?	-22%	?	-28%
COc1ccccc1N(C(=O)c1snc(C(N)=O)c1N)C(C(=O)NCc1ccccc1)c1ccc(O)cc1 (configuration not stated)	40	4%	4.5µM*	-14%	-21%[46.1 µM]	-9%
O[N+]1=CC=CCC1=S.On1ccccc1=S.[Zn]	·	?	·	?	·	8.9µM*
CC(C)(C)c1ccc(NC(=O)c2ccc3c(c2)S(=O)(=O)c2ccccc2C3=O)cc1	21	-17%	·	i	·	-20%
COCCCNC(=O)C[C@@H]1C[C@@]2(C(=O)OC)CC(C)(C)CC=C2N(Cc2ccc3c(c2)OCO3)C1=O	-62*	3%	·	-25%	·	1%
CC(OC(=O)c1ccccc1OCC(=O)Nc1ccc(Br)cc1)C(=O)NC1CCCC1 (configuration not stated)	·	-7%	·	i	·	·
Cc1ccc(CNC(=O)[C@H](C)[C@H]2C[C@]2(C)[C@H](NC(=O)OCc2ccccc2)c2ccccc2)o1	·	?	-20%	i	10µM*	-10%
COc1ccccc1Nc1nc(-c2sc(NC(=O)C(C)(C)C)nc2C)cs1	-88*	-29%	·	?	·	-17%
COc1ccccc1C(=O)Nc1cccc(C(=O)OCc2cc(=O)n3cc(C)sc3n2)c1	?	-12%	29%[46.1 µM]	-14%	·	-2%
COc1ccc(N2C3=C(CC4=C2CCCC4=O)C(=O)CCC3)cc1	?	-10%	-16%	i	-4%	?
SMILES	HCMV antiviral	Vaccinia Venus	Lassa entry inh	VACV mCherry inh	Marburg entry inh	FMDV inh
COc1ccccc1NC(=O)c1cc2c(-c3ccccc3)nn(-c3ccccc3)c2s1	-61*	-6%	-20%[46.1 µM]	-12%	16%[46.1 µM]	-22%
CC(C)(C)OC(=O)N1CCC(c2c(C(=O)NCCN3CCC(Cc4ccccc4)CC3)cnn2-c2ccccc2)CC1	?	11µM*	?	?	·	?
CCOC(=O)c1c(-c2ccc(C)o2)csc1NC(=S)NC(=O)c1cccs1	?	-24%	23µM*	i	?	-20%
COc1ccc(S[C@]2(c3nc(C)no3)CC(=O)N(S(=O)(=O)c3ccc(F)cc3)[C@@H]2c2ccc(OC)cc2)cc1	-18	·	·	·	·	·
COC(=O)c1ccc(C(=O)OC)c(NC(=O)CN(c2ccccc2)S(=O)(=O)N(C)C)c1	-22	-13%	10µM*!	-5%	?	2%
Cc1ccc(-c2noc(CCCC(=O)NC3CCCCC3)n2)cc1	-77*	-20%	-23%	-25%	?	?
COc1cc(Cl)c(NC2=CC(=O)C(=O)c3ccccc32)c(OC)c1	-97*	·	·	·	·	?
c1ccc(C(Cc2nc(-c3ccncc3)no2)c2ccccc2)cc1	-69*	·	?	·	3%	?
O=C(COC(=O)[C@H](Cc1c[nH]c2ccccc12)NC(=O)c1ccc(Cl)cc1)Nc1ccc2c(c1)OCO2	51	·	22%	·	-7%	48%
COc1ccccc1NC(=O)Cn1c(=O)n(Cc2cccs2)c(=O)c2cccnc21	-64*	-18%	·	-13%	3%[46.1 µM]	-14%
CCN(Cc1ccccc1)c1ccccc1	5	-11%	·	-16%	·	-18%
CCCC(=O)Nc1ccc(Cl)c(NC(=O)c2cccnc2)c1	-31	-11%	2%	i	-18%	·
COc1cc(C=C2C(=O)OC(c3ccccc3)OC2=O)cc(Br)c1O (configuration not stated)	3	-5%	-23%[46.1 µM]	i	12%[46.1 µM]	10µM*
Cc1ccc(NC(=O)Cn2nc(C)c3nn(-c4ccc(Cl)cc4)c(C)c3c2=O)cc1F	-12	-30%	-19%[46.1 µM]	-3%	·	-24%
N#Cc1cc2c(=O)n3ccccc3nc2n(-c2nnc(SCc3ccccc3Cl)s2)c1=O	9	-13%	-2%[46.1 µM]	-9%	-1%[46.1 µM]	-9%
O=C(c1ccccc1)N1CC2ON=C(c3c(F)cccc3Cl)C2C1 (configuration not stated)	-4	·	·	·	·	·
O=C(NCc1ccco1)c1cc2ccccc2c(=O)o1	-36	-9%	?	i[1.46 µM]	20%	31%
CC(=O)Nc1ccc(S(=O)(=O)N2CCC(c3nnc(-c4ccc(C)cc4)o3)CC2)cc1	-96*	-15%	-1%[46.1 µM]	-7%	0%[46.1 µM]	?
COC(=O)C1CCN(Cc2ccc3c(c2)CN(C(=O)c2cc(C)nc(C)n2)CCO3)CC1	·	-9%	·	-16%	·	5%
CC1=NOC(=O)/C1=C/c1ccc(O)c(Br)c1	22	-4%	3%[46.1 µM]	i	11%[46.1 µM]	25µM*
CCNC(=O)c1sc2ncnc(NCCCN3CCOCC3)c2c1C	·	14%	·	0%	·	-4%
CCc1ccc(CNC(=O)Cn2c(-c3cccs3)cc3cc(F)ccc32)cc1	-65*	-13%	-21%[46.1 µM]	-14%	?	-1%
Cc1ccc(N2C(=O)c3ccc(C(=O)N4CCN(c5ccc(C)c(C)c5)CC4)cc3C2=O)cc1	-70*	0%	?	i	8%	-16%
Cc1ccc(C(=O)OCC(=O)NC(=O)NCc2ccccc2)cc1C	-2	·	·	·	·	-7%
CN1/C(=C/C(=O)c2nc(S(C)(=O)=O)ncc2Cl)C(C)(C)c2ccccc21	·	?	16µM*	28µM*	?	10µM*

Screening results (PubChem)
